# For some assays here: Potency and affinity values are given separately.
# How the values were obtained:
# Design in all cases: scale not given: direction of the effect not stated beside the values
# [1] = biological target: Protein translocase subunit SecA (Escherichia coli (strain K12)) (UniProt P10408); assay: Assay to Identify E. coli SecA ATPase Inhibitors; assay type: functional; conditions: 30 µM
# [2] = biological target: T1, Ubiquitin-activating enzyme e1, putative (Leishmania donovani (strain BPK282A1)) (UniProt E9BSI1); assay: Leishmania donovani Ubiquitin Activating Enzyme (LdE1); assay type: functional; conditions: 30 µM
# T1 sequence (whole entry): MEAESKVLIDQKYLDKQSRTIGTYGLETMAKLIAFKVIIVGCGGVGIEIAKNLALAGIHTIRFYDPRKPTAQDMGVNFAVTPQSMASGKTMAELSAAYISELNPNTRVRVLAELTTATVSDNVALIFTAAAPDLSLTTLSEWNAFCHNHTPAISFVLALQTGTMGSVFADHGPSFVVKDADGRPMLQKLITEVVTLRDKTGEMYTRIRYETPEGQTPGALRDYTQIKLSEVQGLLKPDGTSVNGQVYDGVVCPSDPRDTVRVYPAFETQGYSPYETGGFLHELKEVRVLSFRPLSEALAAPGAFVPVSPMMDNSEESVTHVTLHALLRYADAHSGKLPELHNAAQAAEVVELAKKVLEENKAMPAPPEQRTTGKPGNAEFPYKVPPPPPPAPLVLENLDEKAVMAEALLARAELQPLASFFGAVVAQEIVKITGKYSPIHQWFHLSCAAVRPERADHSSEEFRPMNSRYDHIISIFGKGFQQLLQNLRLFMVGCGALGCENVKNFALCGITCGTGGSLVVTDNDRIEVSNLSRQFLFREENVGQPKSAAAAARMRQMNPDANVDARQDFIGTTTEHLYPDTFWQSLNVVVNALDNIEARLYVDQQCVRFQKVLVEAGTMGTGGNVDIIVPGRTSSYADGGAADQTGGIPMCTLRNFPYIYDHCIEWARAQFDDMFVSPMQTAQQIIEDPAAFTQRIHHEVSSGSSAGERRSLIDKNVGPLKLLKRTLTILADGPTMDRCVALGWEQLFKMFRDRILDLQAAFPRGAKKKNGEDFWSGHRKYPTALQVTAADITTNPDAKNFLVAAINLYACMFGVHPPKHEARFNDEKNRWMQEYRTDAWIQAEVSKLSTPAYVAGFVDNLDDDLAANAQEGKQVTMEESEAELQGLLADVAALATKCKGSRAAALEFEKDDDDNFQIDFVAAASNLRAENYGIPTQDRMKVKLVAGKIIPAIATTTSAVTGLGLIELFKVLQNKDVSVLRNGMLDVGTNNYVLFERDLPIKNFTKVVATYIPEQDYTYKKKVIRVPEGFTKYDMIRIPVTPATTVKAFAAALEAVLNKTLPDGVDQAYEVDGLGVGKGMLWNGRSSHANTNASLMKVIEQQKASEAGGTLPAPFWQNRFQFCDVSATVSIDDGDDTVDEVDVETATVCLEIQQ
# [3] = biological target: AMP-activated protein kinase, AMPK (Homo sapiens) (UniProt P54646+O43741+P54619+Q9UGJ0+Q9Y478+Q13131+Q9UGI9); assay: AMP-dependent Kinase enzyme assay. An in vitro enzyme assay that detects ADP turnover that is directly proportional to AMPK activity. This uses naive AMPK that is activated during the assay with MK-8722; assay type: functional; conditions: 30 µM
# [4] = biological target: Sialic acid-binding Ig-like lectin 9 (Homo sapiens) (UniProt Q9Y336); assay: Hs-Siglec9 ALPHAscreen SOP 20170721; conditions: 10 µM
# Trypanosoma cruzi = assay: Trypanosoma cruzi phosphomannomutase and mannose-1-phosphate guanylyltransferase assay; assay type: functional; conditions: 10 µM
# [5] = biological target: T2, Arginase-2, mitochondrial (Homo sapiens) (UniProt P78540); assay: in vitro enzyme assay to detect the production of urea directly proportional to the activity of Arginase II; assay type: functional; conditions: 33.3 µM; note: in the data most compounds retested in dose-response had high values
# T2 sequence (whole entry): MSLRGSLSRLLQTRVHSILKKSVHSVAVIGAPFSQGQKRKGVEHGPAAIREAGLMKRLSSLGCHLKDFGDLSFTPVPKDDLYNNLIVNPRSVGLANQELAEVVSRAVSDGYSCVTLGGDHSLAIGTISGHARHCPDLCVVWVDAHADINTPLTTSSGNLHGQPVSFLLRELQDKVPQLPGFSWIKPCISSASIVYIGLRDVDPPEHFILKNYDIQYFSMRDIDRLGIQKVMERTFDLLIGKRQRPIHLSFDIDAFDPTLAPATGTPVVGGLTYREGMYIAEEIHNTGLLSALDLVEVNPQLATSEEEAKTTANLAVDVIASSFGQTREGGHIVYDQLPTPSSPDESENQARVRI
# [6] = biological target: T3, Proteasome subunit beta (Trypanosoma cruzi) (UniProt O96673); assay: Trypanosoma cruzi proteasome chymotrypsin-like activity (TcProtChymo) assay.; note: in the data most compounds retested in dose-response had high values; assay type: functional; conditions: 9.37 µM
# T3 sequence (whole entry): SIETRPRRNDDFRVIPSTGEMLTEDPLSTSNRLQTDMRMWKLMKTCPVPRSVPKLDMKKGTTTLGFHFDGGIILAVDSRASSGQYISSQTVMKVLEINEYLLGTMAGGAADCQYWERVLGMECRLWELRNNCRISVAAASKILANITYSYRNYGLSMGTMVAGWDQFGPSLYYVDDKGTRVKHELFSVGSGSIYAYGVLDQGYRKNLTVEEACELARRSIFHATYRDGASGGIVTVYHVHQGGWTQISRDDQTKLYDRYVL
# Homo sapiens = species: Homo sapiens; assay: To identify inhibition of the IFN signalling (Jak-Stat) pathway via expression of an eGFP reporter gene under the control of an IFN-stimulated response element (ISRE) containing MxA promoter.; assay type: functional; conditions: 30 µM
# [7] = biological target: T4, Tyrosyl-tRNA synthetase, putative (Trypanosoma cruzi (strain CL Brener)) (UniProt Q4DSP6); assay: Trypanosoma cruzi tyrosyl tRNA synthetase (TcYRS) _High Tyrosine SOP; assay type: functional; conditions: 30 µM; note: in the data most compounds retested in dose-response had high values
# T4 sequence (whole entry): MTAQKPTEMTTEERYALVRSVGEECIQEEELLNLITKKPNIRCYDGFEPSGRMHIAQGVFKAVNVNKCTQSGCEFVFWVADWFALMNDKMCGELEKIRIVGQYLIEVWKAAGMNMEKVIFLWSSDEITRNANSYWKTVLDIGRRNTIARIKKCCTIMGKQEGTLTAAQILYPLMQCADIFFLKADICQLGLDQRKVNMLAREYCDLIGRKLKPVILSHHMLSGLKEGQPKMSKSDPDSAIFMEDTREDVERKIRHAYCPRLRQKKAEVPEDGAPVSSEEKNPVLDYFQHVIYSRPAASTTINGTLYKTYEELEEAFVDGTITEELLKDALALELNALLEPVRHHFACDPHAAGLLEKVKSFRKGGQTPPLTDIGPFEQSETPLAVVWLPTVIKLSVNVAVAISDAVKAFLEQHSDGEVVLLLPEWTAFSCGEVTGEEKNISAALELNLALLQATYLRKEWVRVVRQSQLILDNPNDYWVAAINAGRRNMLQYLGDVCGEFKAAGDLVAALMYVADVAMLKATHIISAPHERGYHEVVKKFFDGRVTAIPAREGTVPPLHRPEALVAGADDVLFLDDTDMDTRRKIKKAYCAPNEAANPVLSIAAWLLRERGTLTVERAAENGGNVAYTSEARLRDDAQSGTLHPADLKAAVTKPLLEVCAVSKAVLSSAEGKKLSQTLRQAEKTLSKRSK
# [8] = biological target: T4, Tyrosyl-tRNA synthetase, putative (Trypanosoma cruzi (strain CL Brener)); assay: Trypanosoma cruzi tyrosyl tRNA synthetase (TcYRS) SOP; assay type: functional; conditions: 30 µM
# [9] = biological target: Chromo domain-containing protein 1 (Saccharomyces cerevisiae (strain ATCC 204508 / S288c) (Baker's yeast)) (UniProt P32657); assay: ScCHD-1 Enzyme Inhibition Assay; assay type: functional; conditions: 30 µM; note: in the data most compounds retested in dose-response had high values
# Chain of Chromo domain-containing protein 1 (Saccharomyces cerevisiae (strain ATCC 204508 / S288c) (Baker's yeast)) (P32657 whole entry, the tested form may be a part): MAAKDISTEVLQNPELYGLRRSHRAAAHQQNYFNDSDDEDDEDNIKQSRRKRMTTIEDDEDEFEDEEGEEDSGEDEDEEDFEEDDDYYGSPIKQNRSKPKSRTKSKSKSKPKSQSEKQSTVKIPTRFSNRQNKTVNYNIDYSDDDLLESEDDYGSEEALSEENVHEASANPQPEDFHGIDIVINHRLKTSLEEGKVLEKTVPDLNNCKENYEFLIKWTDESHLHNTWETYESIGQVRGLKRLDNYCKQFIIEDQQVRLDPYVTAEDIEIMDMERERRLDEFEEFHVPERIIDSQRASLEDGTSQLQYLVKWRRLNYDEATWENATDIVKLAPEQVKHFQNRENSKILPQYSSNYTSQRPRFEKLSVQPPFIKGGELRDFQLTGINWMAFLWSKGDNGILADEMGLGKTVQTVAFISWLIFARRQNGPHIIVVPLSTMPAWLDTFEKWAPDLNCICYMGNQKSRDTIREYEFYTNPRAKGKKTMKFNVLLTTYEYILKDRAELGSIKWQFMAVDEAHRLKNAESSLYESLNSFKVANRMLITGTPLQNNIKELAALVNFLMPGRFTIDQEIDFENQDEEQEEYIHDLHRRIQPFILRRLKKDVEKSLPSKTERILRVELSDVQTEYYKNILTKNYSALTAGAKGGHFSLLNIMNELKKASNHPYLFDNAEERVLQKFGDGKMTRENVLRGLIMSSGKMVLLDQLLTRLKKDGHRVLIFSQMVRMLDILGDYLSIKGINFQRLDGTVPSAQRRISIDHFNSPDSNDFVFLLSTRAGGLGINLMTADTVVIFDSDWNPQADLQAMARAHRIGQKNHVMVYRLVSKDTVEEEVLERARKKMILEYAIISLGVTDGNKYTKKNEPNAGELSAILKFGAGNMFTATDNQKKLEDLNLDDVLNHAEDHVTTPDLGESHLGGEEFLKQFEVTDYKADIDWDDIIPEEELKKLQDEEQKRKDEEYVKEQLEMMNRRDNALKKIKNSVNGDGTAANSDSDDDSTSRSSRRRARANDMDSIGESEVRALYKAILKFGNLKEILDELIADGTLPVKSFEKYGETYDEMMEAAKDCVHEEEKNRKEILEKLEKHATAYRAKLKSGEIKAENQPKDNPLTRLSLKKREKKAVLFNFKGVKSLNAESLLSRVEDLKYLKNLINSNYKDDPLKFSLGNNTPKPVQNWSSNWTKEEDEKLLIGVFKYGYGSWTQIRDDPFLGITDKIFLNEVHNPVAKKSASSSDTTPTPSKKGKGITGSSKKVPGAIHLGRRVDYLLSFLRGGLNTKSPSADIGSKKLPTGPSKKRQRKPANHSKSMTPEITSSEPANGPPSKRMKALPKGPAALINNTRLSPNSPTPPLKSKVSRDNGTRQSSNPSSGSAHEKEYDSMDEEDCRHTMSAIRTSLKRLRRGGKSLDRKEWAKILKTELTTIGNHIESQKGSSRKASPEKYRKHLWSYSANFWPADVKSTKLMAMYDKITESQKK
# Chain of Sialic acid-binding Ig-like lectin 9 (Homo sapiens) (Q9Y336 whole entry): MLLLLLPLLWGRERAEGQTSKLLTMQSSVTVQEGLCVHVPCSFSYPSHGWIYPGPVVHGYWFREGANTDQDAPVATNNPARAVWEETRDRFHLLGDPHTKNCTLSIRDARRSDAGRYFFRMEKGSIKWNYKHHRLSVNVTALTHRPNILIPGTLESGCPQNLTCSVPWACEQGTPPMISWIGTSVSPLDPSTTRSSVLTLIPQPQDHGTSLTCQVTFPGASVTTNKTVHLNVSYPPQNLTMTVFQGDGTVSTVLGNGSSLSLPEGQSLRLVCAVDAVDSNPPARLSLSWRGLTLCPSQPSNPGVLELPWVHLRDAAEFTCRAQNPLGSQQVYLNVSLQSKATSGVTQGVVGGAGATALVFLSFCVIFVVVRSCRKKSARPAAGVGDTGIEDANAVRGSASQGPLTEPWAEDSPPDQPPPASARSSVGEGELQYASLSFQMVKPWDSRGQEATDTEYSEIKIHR
# Chain of Protein translocase subunit SecA (Escherichia coli (strain K12)) (P10408 whole entry): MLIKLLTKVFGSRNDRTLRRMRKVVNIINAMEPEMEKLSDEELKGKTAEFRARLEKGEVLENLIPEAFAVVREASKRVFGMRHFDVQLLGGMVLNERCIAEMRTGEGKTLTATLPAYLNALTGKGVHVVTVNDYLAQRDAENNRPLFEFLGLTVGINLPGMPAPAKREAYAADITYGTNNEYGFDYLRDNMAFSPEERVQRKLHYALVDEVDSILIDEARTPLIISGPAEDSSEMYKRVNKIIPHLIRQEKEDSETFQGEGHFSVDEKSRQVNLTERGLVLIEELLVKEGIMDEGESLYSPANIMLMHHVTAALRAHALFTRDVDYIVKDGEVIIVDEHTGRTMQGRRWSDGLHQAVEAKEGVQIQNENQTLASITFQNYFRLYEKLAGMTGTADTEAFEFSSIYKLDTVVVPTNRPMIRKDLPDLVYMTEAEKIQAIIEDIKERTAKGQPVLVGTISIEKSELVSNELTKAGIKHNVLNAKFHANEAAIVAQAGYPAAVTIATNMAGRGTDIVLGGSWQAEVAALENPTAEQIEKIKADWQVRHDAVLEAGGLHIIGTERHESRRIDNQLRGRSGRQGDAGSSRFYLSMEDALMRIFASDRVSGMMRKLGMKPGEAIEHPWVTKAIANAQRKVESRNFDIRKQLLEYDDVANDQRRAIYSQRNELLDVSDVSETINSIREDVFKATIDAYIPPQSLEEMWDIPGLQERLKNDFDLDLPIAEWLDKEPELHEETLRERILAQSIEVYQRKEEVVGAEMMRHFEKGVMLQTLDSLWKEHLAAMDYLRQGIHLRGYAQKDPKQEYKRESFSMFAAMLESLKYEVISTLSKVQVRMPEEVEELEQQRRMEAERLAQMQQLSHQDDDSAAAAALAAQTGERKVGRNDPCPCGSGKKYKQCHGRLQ
Compound,Percent Effect [1],Percent Effect [2],Percent Effect [3],Percent Effect [4],Percent Effect (Trypanosoma cruzi),Percent Effect [5],Percent Effect [6],Percent Effect (Homo sapiens),Percent Effect [7],Percent Effect [8],Percent Effect [9]
CN1CCCC[C@@H]2[C@H]1[C@@H](c1ccccc1)CCN2C(=O)c1ccccc1,-2.17%,-12.2%,2.42%,3.03%,4.54%,0.696%,15.6%,-13.3%,7.53%,14.3%,-12.5%
Cn1nc(CNC(=O)NCc2ccc(Cl)cc2)c2c1CCOC2,-4.99%,5.2%,6.43%,7.81%,3.45%,-7.1%,-3.83%,20.2%,0%,-3.85%,-5.33%
Cc1nn(C)c(N(C)C)c1CNCc1cccc(OCCN(C)C)c1,-0.484%,15.8%,-1.72%,5.4%,-8.08%,-4.98%,14.4%,23.3%,-1.47%,7.32%,-6.3%
COc1ccccc1C(=O)N(C)Cc1ncc(C)c(OC)c1C,-0.917%,-2.6%,2.31%,10.5%,-1.86%,0.21%,3.8%,5.2%,-0.952%,-2.35%,-15.8%
Cc1nccn1C1CCCN(C(=O)c2ccc(N3CCCC3)nn2)C1 (configuration not stated),-4.79%,10.5%,-5.31%,8.97%,1.59%,-0.719%,-4.65%,2.56%,4.43%,11.1%,-6.5%
Cn1cc(C(=O)NC2CCN(C(=O)NCCSC(F)(F)F)CC2)cn1,-1.89%,13.9%,2.72%,2.15%,-1.13%,-0.215%,13%,8.82%,9.38%,17.7%,-19.9%
CC(C)N1CCc2c(C#N)c(NCc3ccco3)n3cnnc3c2C1,-3.81%,7.89%,6.37%,-3.12%,-3.8%,3.55%,15.4%,-16.1%,1.06%,7.79%,-9.63%
Cc1ccc(OCC(=O)NS(=O)(=O)c2cccnc2)cc1C,0.796%,15.8%,3.98%,-2.26%,-7.52%,-3.45%,17.4%,29.1%,-1.47%,4.88%,-9.25%
CN(C)CCN(Cc1cccc(C(F)(F)F)c1)C(=O)c1cc[nH]n1,1.05%,-4.17%,-0.743%,-0.91%,-4.57%,2.65%,5.61%,6.86%,-3.16%,-10.3%,-3.17%
CNS(=O)(=O)Cc1ccc(CNC(=O)Nc2cn[nH]c2)cc1,-5.68%,20.2%,6.15%,-12.1%,-3.68%,1.52%,8.11%,18.9%,2.46%,13.9%,-0.403%
Cc1ccccc1-c1cc(C(=O)N2CCn3c(C)nnc3C2)[nH]n1,-5.53%,10.5%,-1.51%,3.48%,6.01%,0%,4.34%,4.27%,-0.49%,17.1%,-10.8%
CCn1cc2c(n1)CN(C(=O)c1ccncc1)CC2COCC1CC1 (configuration not stated),1.97%,13.3%,-0.804%,23.2%,-1.74%,-23.5%,20.9%,-8.6%,3.12%,20%,-6.15%
Cc1ccc(C(=O)NS(=O)(=O)c2cc(Cl)ccc2Cl)c(=O)[nH]1,-2.59%,5.41%,-4.48%,13.3%,4.18%,-2.4%,4.67%,32%,5.94%,23.2%,-3.61%
CN(Cc1ccccc1)C1(C(=O)O)Cc2ccccc2C1,-3.87%,2.67%,-2.42%,1.78%,-3.6%,3.12%,12.9%,5.79%,2.73%,8.64%,-5.27%
Cc1c(C(=O)NC(C)C(C)C)nnn1-c1cccc2c1CCN(C)C2 (configuration not stated),-4.44%,10.5%,-6.99%,3.62%,1.85%,-17.8%,7.19%,3.15%,3.19%,0%,-11.2%
CN(C)C(=O)NCc1cc2n(n1)CCN(C[C@H]1[C@@H]3CNC[C@@H]31)C2,-4.24%,13.5%,-5.71%,30.6%,9.65%,15.7%,9.65%,10.3%,3.7%,19.5%,-12.2%
CCc1nc2n(n1)CC(NCC(=O)Nc1cc(C)on1)CC2 (configuration not stated),-7.96%,5.06%,-1.49%,2.07%,-7.27%,0.38%,17.1%,22.4%,-3.45%,-8.86%,-4.18%
COc1c(CNCc2cccc(CS(C)(=O)=O)c2)c(C)nn1C,-1.32%,13.5%,-7.47%,-4.4%,-6.13%,1.2%,4.68%,4.32%,-0.493%,11.1%,-6.98%
Cc1cc(CN2CCN(C(=O)NCc3ccc(C)s3)CC2)no1,-0.722%,17.7%,-2.9%,3.54%,-4.82%,10.3%,3.85%,15.8%,2.46%,21.5%,-5.4%
Cc1ccc(C(=O)Nc2cc(C(C)C)n[nH]2)cn1,-6.49%,5.2%,97.8%,4.24%,-5.06%,3.56%,10.3%,75.7%,3.88%,9.76%,-5.01%
CC(O)CN1CCN(C(=O)c2cccc(CC#N)c2)CC1 (configuration not stated),-0.303%,23.4%,-4.34%,-2.88%,0.749%,3.92%,12.7%,27%,6.8%,2.44%,-4.3%
Cc1ccc(CN2CCn3c(C(=O)N(C)C)cnc3C2)s1,-2.48%,10.7%,8.35%,-0.423%,-4.53%,3.5%,7.67%,3.77%,3.19%,8.97%,-5.78%

# From ChEMBL document CHEMBL3988442, “University of Dundee, Small-Polar-MMV Screening Library” (2021)
